Sfp PPTase inh: qHTS Assay for Inhibitors of Bacillus subtilis Sfp phosphopantetheinyl transferase (PPTase); 3.5% of 310,000 active; Biochemical Sfp PPTase activity, qHTS; Potency, µM, without a hit: largest response in the series, negative = inhibition, hits mostly inhibitors; 4'-phosphopantetheinyl transferase ffp (Bacillus subtilis), Q9F4F7;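 also: the enzyme is Sfp with the accession as filed and its product quenches rhodamine fluorescence; potency is read from the fitted curve at half-maximal effect; 0% = enzyme reaction without inhibitor and -100% = no enzyme wells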
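Step 1, compound plus 15 nM Sfp-PPTase, 15 min, room temperature. Step 2, add rhodamine-CoA (5 uM) and BHQ-2-YbbR (12.5 uM). Step 3, read 525/598 nm fluorescence at 0 and 30 min.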
Tau fluor counter: Counterscreen qHTS for Inhibitors of Tau Fibril Formation, Fluorescence Polarization. tau K18 P301L Alexa594 fluorescence, heparin fibrillization. Potency, µM (series often up to 57.7 µM), for the others: at the top dose activity change, negative = decrease. 0.93% of 280,000 active. AID 1463, 2008; also: potency is read from the fitted curve at half-maximal effect; nearly all actives have a fitted effect of over 55% in size
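Human K18 P301L tau (15 uM unlabeled plus 0.24 uM Alexa 594-labeled, final) in 100 mM sodium acetate pH 7 was mixed with compound and 20 uM heparin and incubated 6 hr at 37 C.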
Tau FP inhib: qHTS for Inhibitors of Tau Fibril Formation, Fluorescence Polarization; 0.39% of 280,000 active; Microtubule-associated protein tau (Homo sapiens), P10636; Potency, µM (highest dose often 57.7 µM), inactives show at the top dose activity, negative = inhibition, most hits filed as inhibitors; AID 1468, 2008; K18 P301L tau heparin fibrillization, Alexa594 FP, 6 h; also: potency is read from the fitted curve at half-maximal effect; nearly all actives have a fitted effect of over 55% in size
Target sequence (P10636 561-689 P618L limits assumed): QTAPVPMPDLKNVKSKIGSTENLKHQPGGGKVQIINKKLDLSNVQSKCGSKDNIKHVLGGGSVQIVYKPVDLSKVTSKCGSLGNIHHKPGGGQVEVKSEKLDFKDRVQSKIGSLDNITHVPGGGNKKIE
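Read-out: fluorescence polarization of Alexa 594-labeled tau (0.24 uM), 555 nm excitation, 632 nm emission. Mixtures held 15 uM unlabeled K18 P301L, compound and 20 uM heparin, pH 7 acetate buffer, incubated 6 hr at 37 C.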
FBPA coupling cs: qHTS Assay for Inhibitors of Fructose-1,6-bisphosphate Aldolase from Giardia Lamblia: Coupling assay counterscreen. coupling enzyme system counterscreen, AmpLite Red fluorescence. activity change, negative = inhibition, % at 58.2 µM, hits read low. 0.67% of 290,000 active. AID 2472, 2010; in the data active = activity change below about -30%
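Counterscreen of the coupled detection system alone, without aldolase: glyceraldehyde-3-phosphate coupling enzymes plus AmpLite Red readout. Compounds at 57.5 uM final, 10 min RT preincubation, 20 min RT reaction, fluorescence 525/598 nm.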
G9a inh: qHTS Assay for Inhibitors of Histone Lysine Methyltransferase G9a. AID 504332, 2011. 8.8% of 350,000 active. G9a H3K9 monomethylation, AlphaScreen, 2 h. Histone-lysine N-methyltransferase EHMT2 (Homo sapiens), Q96KQ7. Potency, µM (top dose mostly 102 µM), inactives show top-dose activity, negative = inhibition, hits mostly inhibitors; also: potency is read from the fitted curve at half-maximal effect; nearly all actives have a fitted effect of over 75% in size
Target sequence (Q96KQ7 913-1193 limits assumed): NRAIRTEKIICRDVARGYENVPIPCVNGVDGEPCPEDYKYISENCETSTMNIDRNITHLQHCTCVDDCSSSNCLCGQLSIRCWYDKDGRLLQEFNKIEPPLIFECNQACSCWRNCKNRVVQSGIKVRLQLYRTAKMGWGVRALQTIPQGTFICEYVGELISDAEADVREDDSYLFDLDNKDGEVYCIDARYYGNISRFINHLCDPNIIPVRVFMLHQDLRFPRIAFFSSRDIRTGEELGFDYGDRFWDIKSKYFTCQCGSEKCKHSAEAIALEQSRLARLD
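AlphaScreen detection with an anti-monomethyl H3K9 antibody quantified product after a 2 h room-temperature reaction containing 500 nM biotinylated H3K9 peptide, 20 µM SAM and 20 nM enzyme, which had been preincubated 15 min with compound.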
Tau ThT inhib: qHTS for Inhibitors of Tau Fibril Formation, Thioflavin T Binding | Potency, µM (titrated, usually from 57.4 µM), inactives show at the top dose activity, negative = inhibition, usual class: inhibitors | 2.1% of 270,000 active | recombinant tau K18 P301L (four-repeat tau fragment), heparin-induced fibrillization, ThT fluorescence | Microtubule-associated protein tau (Homo sapiens), P10636; also: potency is read from the fitted curve at half-maximal effect; nearly all actives have a fitted effect of over 55% in size
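K18 P301L tau (15 uM + 0.24 uM Alexa 594-tagged), heparin 20 uM, NaOAc pH 7, 6 h 37 C; ThT 30 uM, 1 h RT, ex 450/em 510 nm.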
An asterisk follows results filed as active; ! = not active in a repeat; [ ] = dose if it differs, or a comment. An excerpt weighted towards active compounds, which were near 11% of everything screened. Unless noted, calls follow the shape of the dose curve; as a rule, active = well fitted curve in the direction sought with a large enough effect; inconclusive = small, poorly fitted or top-dose-only effect, or another doubt; inactive = no such curve, though single readings can be large; an effect the other way counts as inactive or inconclusive. Unless noted, % is scaled to controls: 0 for no effect and ±100 for the full control effect.

`Cc1ccc(CNC(=O)Nc2cccs2)cc1` gave Sfp PPTase inh 18µM*, Tau fluor counter -20%, Tau FP inhib -3%, FBPA coupling cs 0, G9a inh inconclusive and Tau ThT inhib -13%.
Screening CC1=C(C)C(=O)C(CCCCC#CCCCC#CCO)=C(C)C1=O returned Sfp PPTase inh inconclusive, Tau fluor counter inconclusive, Tau FP inhib inconclusive, FBPA coupling cs -59*, G9a inh 19µM* and Tau ThT inhib 20µM*.
CCN(CCCNC(=O)CSc1cc(=O)n(CC)c2ccccc12)c1ccccc1 was read as Tau fluor counter inconclusive, Tau FP inhib 0%, G9a inh inconclusive and Tau ThT inhib inconclusive.
COC(=O)CCCC1=CC2=CC(=O)C(C)(OC(=O)c3cccs3)C(=O)C2=CN1C1CC1 (centres undefined) was read as Sfp PPTase inh -20%, Tau fluor counter -3%[11.6 µM], Tau FP inhib 7%[11.6 µM], FBPA coupling cs -40*!, G9a inh -5%[59 µM] and Tau ThT inhib 2%[11.5 µM].
For CCOc1ccc(C(=O)NC(=S)NCc2cccnc2)cc1 the results were Sfp PPTase inh 9%, Tau fluor counter 4%, Tau FP inhib 2%, FBPA coupling cs 0, G9a inh 1µM* and Tau ThT inhib -2%.
For Cc1ccc(Cl)cc1N1CCN(C(=O)c2cnn(C)c2C2CCN(C(=O)OC(C)(C)C)CC2)CC1 the results were Tau fluor counter -5%, Tau FP inhib -4%, G9a inh -33%[59 µM] and Tau ThT inhib -15%.
`COc1ccc(Cn2c(C)nc3oc4cc(OC)ccc4c(=O)c3c2=O)cc1` gave Sfp PPTase inh 10%, Tau fluor counter 7%, Tau FP inhib 4%, FBPA coupling cs 1, G9a inh 6% and Tau ThT inhib -3%.
Screening COC(CN1C(=O)C(=O)/C(=C(/O)c2ccccc2)C1c1ccccn1)OC (centres undefined) returned Sfp PPTase inh 3%, Tau fluor counter -2%, Tau FP inhib 2%, FBPA coupling cs 1, G9a inh 50µM* and Tau ThT inhib -6%.
Screening COCCCNCCCCOc1ccc(Br)cc1C returned Sfp PPTase inh -2%, Tau fluor counter 1%, Tau FP inhib -2%, FBPA coupling cs -2, G9a inh 10µM* and Tau ThT inhib 3%.
Screening COc1ccc(N(C)C(=O)c2nc(-c3cccc(F)c3)n3c2CCCCC3)c(OC)c1 returned Tau fluor counter 1%, Tau FP inhib 10%, G9a inh -23%[59 µM] and Tau ThT inhib 2%.
Screening CCCCCCCCCCCCC/C=C/[C@@H](O)C(CO)NC(C)=O (some centres undefined) returned Sfp PPTase inh -17%, Tau fluor counter -8%, Tau FP inhib -6%, FBPA coupling cs -2 and Tau ThT inhib -2%.
Cc1ccc(C2=NN=C(NC(=O)CSc3nnc4c5ccccc5n(C)c4n3)SC2)cc1 was read as Sfp PPTase inh 3%, Tau fluor counter -22%, Tau FP inhib inconclusive, FBPA coupling cs 1, G9a inh 45µM* and Tau ThT inhib 2.8µM*.
Screening CCCC[n+]1ccn(C2=C([O-])c3ccccc3C(=O)/C2=N\S(=O)(=O)c2ccc(Br)cc2)c1 returned Sfp PPTase inh -12%, Tau fluor counter -4%, Tau FP inhib -5%, FBPA coupling cs -59*, G9a inh 45µM* and Tau ThT inhib inconclusive.
CCOc1ccccc1NC(=O)COC(=O)c1cn(CC)c2nc(C)ccc2c1=O was read as Tau fluor counter 2%, Tau FP inhib 3%, G9a inh -5%[59 µM] and Tau ThT inhib -7%.
For Cc1ccccc1CSc1nnc2[nH]c(=O)cc(C)n12 the results were Tau fluor counter 2%, Tau FP inhib -8%, G9a inh -1%[59 µM] and Tau ThT inhib -5%.
CCOc1ccc(NC(=O)CCN2C(=O)C3CCCCC3C2=O)cc1OCC (centres undefined) was read as G9a inh 3%[0.501 µM].
CSc1ccc(S(=O)(=O)Nc2ccc(OCC(=O)N3CCOCC3)cc2)cc1 was read as Sfp PPTase inh -25%, Tau fluor counter -9%, Tau FP inhib 6%, FBPA coupling cs 2, G9a inh 11µM* and Tau ThT inhib -12%.
Clc1cc(Cl)c(OCCCCn2cncn2)c(Cl)c1 was read as Sfp PPTase inh inconclusive, FBPA coupling cs 4 and G9a inh 7.9µM*.
`O=S(=O)(NC1CCCCCCC1)c1ccccc1` gave Sfp PPTase inh 1%, FBPA coupling cs -3 and G9a inh 58%.
Screening OCCOCCN1CCN(C(=S)Nc2ccccc2)CC1 returned Sfp PPTase inh 9%, Tau fluor counter 12%, Tau FP inhib 3%, FBPA coupling cs -2, G9a inh inconclusive and Tau ThT inhib -5%.
`COCCN1CN=C(Nc2nc3ccccc3o2)NC1` gave Sfp PPTase inh 5%, Tau fluor counter -10%, Tau FP inhib -8%, G9a inh 71µM* and Tau ThT inhib -16%.
`O=C(Nc1ccc(F)cc1F)c1cc(-c2ccco2)nc2ccccc12` gave Sfp PPTase inh 32µM*, FBPA coupling cs 0 and G9a inh 45µM*.
Screening Cc1nc2cc(CO)ccc2s1 returned Sfp PPTase inh 10%, Tau fluor counter 7%, Tau FP inhib 0%, FBPA coupling cs 5, G9a inh 4% and Tau ThT inhib 3%.
For COC(=O)CSC1=C(C#N)C(=O)NC2(CCCCC2)S1 the results were Sfp PPTase inh 25µM*, Tau fluor counter -6%, Tau FP inhib inconclusive, FBPA coupling cs 6, G9a inh inconclusive and Tau ThT inhib inconclusive.
Nc1[nH]c2cc([N+](=O)[O-])ccc2c1-c1ccccn1 was read as Sfp PPTase inh 6%, FBPA coupling cs -4 and G9a inh 45µM*.
O=C(CSc1nnc(-c2ccc3c(c2)OCO3)n1-c1ccccc1)c1ccccc1 was read as Sfp PPTase inh 5%, Tau fluor counter -6%, Tau FP inhib -3%, FBPA coupling cs 2, G9a inh -2%[59 µM] and Tau ThT inhib -3%.

Assay outcomes deposited in PubChem by National Center for Advancing Translational Sciences (NCATS).
